Source: PubChem BioAssay AID1159580 (chemical genetic matrix, 2015)
Hit rate of the full screen: of about 5,500 compounds, about 2,000 (36%) were called active. Inconclusive results (about 18%) are left out. No stated cut-off is given here; in the data, active means normalized growth mostly below about 0.91 (no sharp cut-off); inconclusive means no clear call, values can overlap the other calls; inactive means mostly above about 0.92. Some of the results follow.

Experiment: chemical genetic growth profiling, strain panel (AID 1159580);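 further: tested at 20 µM; growth read once vehicle control cultures reached saturation at 30 °C; 1 = growth at the plate median or of vehicle wells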
Conditions: S. cerevisiae deletion strains, growth OD

Measured: normalized growth

O=c1cc(-c2ccccc2O)oc2cc(O)ccc12
inactive: locus YAL021C, strain ccr4, stronger effect = lower value 1.05 | locus YAL026C, strain drs2, stronger effect = lower value 0.977 | locus YAL030W, strain snc1, stronger effect = lower value 0.985 | locus YBL061C, strain skt5, stronger effect = lower value 0.976 | locus YBR009C, strain hhf1, stronger effect = lower value 0.979 | locus YBR023C, strain chs3, stronger effect = lower value 1 | locus YBR171W, strain sec66, stronger effect = lower value 0.951 | locus YBR231C, strain swc5, stronger effect = lower value 0.956 | locus YBR279W, strain paf1, stronger effect = lower value 0.996 | locus YCL011C, strain gbp2, stronger effect = lower value 0.977 | locus YCL016C, strain dcc1, stronger effect = lower value 1.02 | locus YCL069W, strain vba3, stronger effect = lower value 0.97 | locus YCR088W, strain abp1, stronger effect = lower value 0.956 | locus YDL005C, strain med2, stronger effect = lower value 0.956 | locus YDL040C, strain nat1, stronger effect = lower value 0.967 | locus YDR001C, strain nth1, stronger effect = lower value 0.978 | locus YDR069C, strain doa4, stronger effect = lower value 0.95 | locus YDR137W, strain rgp1, stronger effect = lower value 0.958 | locus YDR159W, strain sac3, stronger effect = lower value 0.91 | locus YDR195W, strain ref2 0.962 | locus YDR297W, strain sur2, stronger effect = lower value 0.964 | locus YDR334W, strain swr1, stronger effect = lower value 0.973 | locus YDR335W, strain msn5, stronger effect = lower value 0.979 | locus YDR392W, strain spt3, stronger effect = lower value 0.92 | locus YEL003W, strain gim4, stronger effect = lower value 0.968 | locus YEL037C, strain rad23, stronger effect = lower value 0.962 | locus YEL061C, strain CIN8 (second series), stronger effect = lower value 0.963 | locus YER015W, strain faa2, stronger effect = lower value 0.974 | locus YER016W, strain bim1, stronger effect = lower value 0.973 | locus YER111C, strain swi4, stronger effect = lower value 0.951 | locus YER155C, strain BEM2 (second series), stronger effect = lower value 0.955 | locus YFR010W, strain ubp6, stronger effect = lower value 0.952 | locus YGL167C, strain pmr1, stronger effect = lower value 0.972 | locus YGL173C, strain kem1, stronger effect = lower value 0.95 | locus YGL227W, strain vid30, stronger effect = lower value 0.964 | locus YGL240W, strain doc1, stronger effect = lower value 0.963 | locus YGL253W, strain hxk2, stronger effect = lower value 0.932 | locus YHR013C, strain ard1, stronger effect = lower value 0.952 | locus YHR027C, strain rpn1, stronger effect = lower value 0.965 | locus YHR030C, strain SLT2, stronger effect = lower value 0.978 | locus YHR079C, strain IRE1, stronger effect = lower value 0.987 | locus YHR142W, strain chs7, stronger effect = lower value 0.965 | locus YJL092W, strain hpr5, stronger effect = lower value 0.954 | locus YJL095W, strain BCK1 (second series), stronger effect = lower value 0.994 | locus YJL095W, strain BCK1, stronger effect = lower value 0.997 | locus YJL115W, strain asf1, stronger effect = lower value 0.97 | locus YJL129C, strain trk1, stronger effect = lower value 0.945 | locus YJL154C, strain vps35, stronger effect = lower value 0.979 | locus YJL164C, strain tpk1, stronger effect = lower value 0.992 | locus YJL166W, strain qcr8, stronger effect = lower value 0.966 | locus YJR066W, strain TOR1, stronger effect = lower value 0.929 | locus YKL160W, strain elf1, stronger effect = lower value 1.03 | locus YKR026C, strain gcn3, stronger effect = lower value 0.972 | locus YKR091W, strain srl3, stronger effect = lower value 0.982 | locus YLL001W, strain dnm1, stronger effect = lower value 0.987 | locus YLL026W, stronger effect = lower value 0.969 | locus YLL041C, strain sdh2, stronger effect = lower value 0.977 | locus YLR027C, strain aat2, stronger effect = lower value 0.998 | locus YLR113W, strain HOG1, stronger effect = lower value 1 | locus YLR221C, strain rsa3, stronger effect = lower value 0.938 | locus YLR258W, strain gsy2, stronger effect = lower value 0.994 | locus YLR262C, strain YPT6 (second series), stronger effect = lower value 0.968 | locus YLR320W, strain mms22, stronger effect = lower value 0.95 | locus YLR342W, strain FKS1, stronger effect = lower value 0.974 | locus YLR357W, strain rsc2, stronger effect = lower value 0.978 | locus YLR370C, strain arc18, stronger effect = lower value 0.966 | locus YLR384C, strain iki3, stronger effect = lower value 0.959 | locus YML120C, strain ndi1, stronger effect = lower value 0.996 | locus YMR058W, strain fet3, stronger effect = lower value 0.981 | locus YMR125W, strain sto1, stronger effect = lower value 0.977 | locus YMR129W, stronger effect = lower value 0.987 | locus YMR205C, strain PFK2, stronger effect = lower value 0.996 | locus YMR231W, strain pep5, stronger effect = lower value 0.966 | locus YNL071W, strain lat1, stronger effect = lower value 0.991 | locus YNL183C, strain NPR1, stronger effect = lower value 0.909 | locus YNL209W, strain ssb2, stronger effect = lower value 0.996 | locus YNL248C, strain rpa49, stronger effect = lower value 0.969 | locus YNL322C, strain KRE1 (second series), stronger effect = lower value 0.974 | locus YNR049C, strain mso1, stronger effect = lower value 0.979 | locus YOR001W, strain rrp6, stronger effect = lower value 0.899 | locus YOR070C, strain gyp1, stronger effect = lower value 0.978 | locus YOR080W, strain dia2, stronger effect = lower value 0.972 | locus YOR083W, strain WHI5, stronger effect = lower value 1.03 | locus YOR106W, strain vam3, stronger effect = lower value 0.989 | locus YOR231W, strain MKK1, stronger effect = lower value 0.989 | locus YOR265W, strain rbl2, stronger effect = lower value 0.97 | locus YOR270C, strain vph1, stronger effect = lower value 0.916 | locus YOR290C, strain snf2, stronger effect = lower value 1.02 | locus YPL051W, strain arl3, stronger effect = lower value 0.975 | locus YPL078C, strain atp4, stronger effect = lower value 1.05 | locus YPL106C, strain sse1, stronger effect = lower value 0.984 | locus YPL240C, strain hsp82, stronger effect = lower value 0.971 | locus YPL256C, strain CLN2, stronger effect = lower value 0.95
